Experimental findings from ChEMBL document CHEMBL4513216, “Probing the Open Global Health Chemical Diversity Library for Multistage-Active Starting Points for Next-Generation Antimalarials” (ACS Infect Dis, 2020) are described below.

Each structure is given as a SMILES string. About 2,700 (4%) of roughly 68,000 compounds showed an effect of 50% or more. The sample holds strong results, similar compounds and a random draw of the others, so the mix is not that of the screen.

The test system of this assay is Plasmodium berghei. Kind of assay: Screen against P. berghei liver stage (PbLuc), transformed with Luciferase, at 2uM. The conditions noted are these: tested at 2 uM. The assay is classed as functional, HepG2.
Turning to `CC(=O)N1CCCC(C(=O)NCCc2ccc(F)c(Br)c2)C1` (stereo not drawn), the INHIBITION was 63.17%.
The same measure for `CN(C)[C@@H]1C[C@@H](CO)N(C(=O)Nc2cccc(F)c2F)C1`: -57.1%; for `COCc1nnc(C(=O)N2CC(N3CCCCC3)C2)o1`: -13.03%.
Regarding `O=C(NCC1CCC(c2nnc(-c3cccnc3)o2)CC1)C1CC1` (stereo not drawn), the INHIBITION came out at 43.77%.
The same measure for `Cc1cccc(C(=O)N2CCc3c(CN(C)C)nn(C)c3C2)n1`: -27.08%; for `COc1cccnc1NC(=O)c1ccc(COCC(F)(F)F)cc1`: -14.46%; for `COc1ccc(CNC(C)c2cnn(C)c2)cc1OC1CCCC1` (stereo not drawn): 51.76%.
The same measure for `O=c1c(NCc2ccccn2)c(NCC(O)CN2CCOCC2)c1=O` (stereo not drawn): 15.02%; for `Cc1ccc(C(=O)N2CCc3ccc(=O)n(CCN(C)C)c3CC2)o1`: 5.77%.
For `CCCn1nccc1NC(=O)CN1CCc2c(nc(C(C)C)n2C)C1`, the INHIBITION was found to be 56.12%.
Consider `CCc1ncnc2c1CCN(S(=O)(=O)c1ccccc1)CC2`, for which the INHIBITION is reported as 5.44%.
The same measure for `CC(C)(C)CN1CCCC(O)(CN2CCc3[nH]ncc3C2)C1=O` (stereo not drawn): -92.69%.
The same measure for `CN1CCCC2(CCN(S(=O)(=O)c3c(Cl)nc4sccn34)C2)C1=O` (stereo not drawn): 66.11%.
As for `CCc1noc(C)c1C(=O)N1CCCN(Cc2csc(C)n2)CC1`, the INHIBITION was 16.84%.
For the molecule `Cc1ccc(NC(=O)c2ccc(=O)n(CC(=O)NC3CCCC3)n2)cc1`, the INHIBITION is 50.2%.
The same measure for `Cc1cnn(CC2CCCCN2C(=O)c2c(C)noc2C)c1` (stereo not drawn): -13.24%; for `O=C(NCCc1ccc(Cl)s1)N1CCS(=O)(=O)CC1`: -13.46%; for `O=C(c1ncccn1)N1C[C@@H]2CN(Cc3cccnc3)CCO[C@@H]2C1`: 22.62%.
The result for `Cc1nccn1-c1nccnc1C1CCCN(C)C1` (stereo not drawn) reads 1.75%; that for `CNC(=O)[C@H]1C[C@@H]2CN(S(=O)(=O)c3ccccc3)C[C@@H]2N1C(C)=O`, 5.52%.
The same measure for `O=C(N1CCCC1)N1CCc2c(CNc3ncccn3)cncc2C1`: 34.98%.
For `COc1cc(C(C)NCc2c[nH]nc2C)ccc1OCCO` (stereo not drawn), the INHIBITION came out at 32.26%.
The result for `CN(CCC#N)C(=O)CN(C1CC1)C1CCc2ccccc21` (stereo not drawn) reads 63.73%.
The same measure for `CCOCC(O)CN1CCN(C(=O)c2ccc(OC)cc2)CC1` (stereo not drawn): 2.8%; for `Cn1cc(CN2CC[C@H]3O[C@H](C(=O)NC4CC4)CC[C@H]32)c2ccccc21`: -18.7%.
The same measure for `CCN(CC)C(CNC(=O)c1ccc(-n2cncn2)cc1)c1ccsc1` (stereo not drawn): -12.13%; for `CCCN1C[C@H](NC(=O)c2cc(C)no2)[C@@H](c2ccc(OC)cc2)C1`: 18.22%; for `O=C(c1ccc(F)cc1)N1CCC2(CCN(Cc3ccccn3)C2=O)C1` (stereo not drawn): 11.6%.
As for `O=C(c1nc2c(o1)CN(CC1CCC1)C2)N1CCCC1`, the INHIBITION is given as 12.68%.
As for `CC(C)N(CCC#N)C(=O)c1cnc(-c2ccc3c(c2)OCO3)s1`, the INHIBITION is recorded as 37.87%.
The result for `COCCN(Cc1nccs1)C(=O)c1c(C)cc(C)[nH]c1=O` reads -1.63%.
The same measure for `CN(C)C(=O)c1cnc2n1CCN(Cc1ccsc1)C2`: 54.89%; for `O=C1[C@@H]2CCN(Cc3ccoc3)C[C@@H]2OCCN1Cc1cccc(F)c1`: 20.41%.
The same measure for `Cc1noc(C)c1CN1CCc2ncnc(-c3ccccc3)c2CC1`: -20.87%; for `O=C(Cn1cc(-c2ccccc2)ncc1=O)Nc1ncc[nH]1`: -80.35%.
Take `CCN1CCN(C2CCN(C(C(N)=O)c3ccccc3)CC2)C1=O` (stereo not drawn): the INHIBITION is listed as -42.16%.
The same measure for `CCN(CCn1cccn1)Cc1nc(-c2cccc(C)c2)oc1C`: 65.76%; for `CC(C)CN1CCc2[nH]cnc2C12CCN(C(=O)c1ccc[nH]1)CC2`: 22.43%.
The same measure for `O=C(Nc1cccc(CNCc2cccnc2)c1)C1CCCC1`: 14.53%.
The result for `O=C1CC(c2ccncc2)C2(CCN(CC3CC3)CC2)N1` (stereo not drawn) reads 22.2%.
Regarding `CNC(=O)CC1CC2(CCN(c3ncccn3)CC2)c2ccccc21` (stereo not drawn), the INHIBITION is recorded as 2.87%.
The same measure for `Cc1ccsc1C(O)CNS(=O)(=O)Cc1ccc(F)cc1` (stereo not drawn): -10.98%; for `COc1c(CNC2CCCc3ccccc32)c(C)nn1C` (stereo not drawn): 11.28%; for `CN1CCN(Cc2ccccc2Oc2ccc(C(N)=O)cn2)CC1`: 8.73%.
The result for `CNS(=O)(=O)c1ccc(C(=O)NCCc2ccccn2)cc1` reads 62.46%.
The result for `CC1CN(C(=O)c2cnn(-c3ccccn3)c2C(C)C)CC(C)(C)O1` (stereo not drawn) reads -4.15%; that for `O=C(c1cccs1)N1CCCn2c(nc(CN3CCCC3)cc2=O)C1`, 13.38%.
As to `Cc1cc(NC(=O)c2ccc(CN3CC[C@H](O)C3)cc2)ccc1F`, the INHIBITION is 82.91%.
The same measure for `c1ccc(CO[C@@H]2CO[C@@]3(CCN(Cc4ccccn4)C3)C2)nc1`: 40.25%; for `CCC1CN(C(=O)c2csc3nc(-c4ccc(Cl)cc4)cn23)CCN1` (stereo not drawn): 22.83%; for `CC(NCc1c(C(C)C)nn(C)c1N(C)C)C(=O)NC1CCCC1` (stereo not drawn): 10.04%.
Consider `Cc1cnc(N2CC3(CCN(Cc4cccnc4)C3)C2)nc1`, for which the INHIBITION is recorded as 9.53%.
The result for `Cn1cnc2c1C(COCC1CCOCC1)CN(C(=O)c1ccco1)C2` (stereo not drawn) reads -39.19%.
